Source: the supplement of paper PMC6555819

Assays:
Experiment in all cases: PBM binding z-score (relative to random genomic background probes); higher = stronger binding; sequences stand for … in GC…GCGATTGACAGCGTAGAATGAAGG
[1] = test system: FXR:RXRa (NR concentration 270 nM, RXRa partner concentration 90 nM)
In short: (§1)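 Binding z-scores take random background probes as their reference. They come from custom Agilent 4×180K protein-binding microarrays incubated 1 h with ligand-free nuclear receptor dimers, with antibodies against each partner (one per run) detecting binding. Scanned fluorescence was regression-normalized.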

[2] = test system: LXRa:RXRa (NR concentration 270 nM, RXRa partner concentration 90 nM)
In short: as §1

[3] = test system: LXRa homodimer (NR concentration 270 nM)
In short: as §1

[4] = test system: LXRb:RXRa (NR concentration 270 nM, RXRa partner concentration 90 nM)
In short: as §1

[5] = test system: LXRb homodimer (NR concentration 270 nM)
In short: as §1

[6] = test system: PPARa:RXRa (NR concentration 270 nM, RXRa partner concentration 90 nM)
In short: as §1

[7] = test system: PPARg:RXRa (NR concentration 180 nM, RXRa partner concentration 90 nM)
In short: as §1

[8] = test system: PPARg:RXRa 270nM:90nM, anti-RXR (NR concentration 270 nM, RXRa partner concentration 90 nM)
In short: as §1

[9] = test system: PPARg:RXRa 30nM:10nM, anti-RXR (NR concentration 30 nM, RXRa partner concentration 10 nM)
In short: as §1

[10] = test system: PPARg:RXRa 90nM:30nM, anti-RXR (NR concentration 90 nM, RXRa partner concentration 30 nM)
In short: as §1

Sequence | PBM binding z-score [1] | PBM binding z-score [2] | PBM binding z-score [3] | PBM binding z-score [4] | PBM binding z-score [5] | PBM binding z-score [6] | PBM binding z-score [7] | PBM binding z-score [8] | PBM binding z-score [9] | PBM binding z-score [10]
TGTCAAAGTTCAAAAGTAACGTAAGTATCCACAC | 6.34 | 6.07 | 4.09 | 4.04 | 2.53 | 4.83 | 7.77 | 6.63 | 4.65 | 6.63
CGTCCAAGGTCAAAGGACAGTGAAGAGATGACGG | 6.9 | 5.32 | 0.749 | 3.74 | 1.13 | 5.6 | 5.59 | 5.73 | 2.46 | 4.8
GCATATAGGTAATATAAGGTGAAAGTCCGATTGT | 1.9 | 3.31 | 0.295 | 1.14 | -0.277 | 1.81 | 1.55 | 1.24 | 0.669 | 1.16
CAAACTAGGTCACGAAAGTTCAAAGTCGAATGAC | 6.48 | 7.84 | 8.43 | 6.15 | 1.48 | 6.14 | 9.94 | 8.29 | 6.58 | 8.35
TAGCCTAGGTCAGATGGGGCCAGTATACGCTATA | 2.75 | 1.56 | -0.0271 | 1.38 | -0.069 | 1.78 | 0.972 | 1.14 | 0.184 | 0.725
TCTCGGAGGACACGAAAGGTCAGAGATCGACATC | 3.24 | 3.71 | 2.64 | 3.32 | 0.0145 | 3.65 | 1.5 | 2.75 | 2.97 | 2.88
TGAATGACGTTATAAGATCAGGGAACGTTGCAAA | -0.0798 | -0.0437 | -0.351 | -0.274 | -0.245 | -0.16 | 0.208 | 0.0909 | 0.775 | 0.526
ATCTCTAAGTAACAAGTTCAGTGAAAGAGAGGAC | 0.888 | 0.954 | 0.532 | 0.595 | 0.901 | 0.572 | 0.408 | 0.672 | 0.701 | 0.344
CGTCCAAGGGCATAGGAGGTCAGTGAAGACAGAT | 3.02 | 5.05 | 1.32 | 2.56 | -0.901 | 3.11 | 1.15 | 1.38 | -0.000502 | 0.667
TCATATAGGTAAATGCTAGTTGAAAGTCCGATCT | 0.79 | 0.719 | 0.081 | 0.689 | -0.0232 | 1.09 | 0.625 | 1.79 | 3.76 | 2.81
CCAACGAGGGCATGAGTTGATAGCAAATGCCGAT | 0.351 | 0.134 | -0.411 | -0.153 | -0.701 | 0.994 | 1.05 | 0.858 | -0.155 | 0.242
ACTATTAGTTGAGTCGAGGGCAACCGATAGGTTG | 0.84 | 0.505 | 0.226 | 0.34 | 0.349 | 0.703 | 0.466 | 0.452 | 0.0326 | 0.43
CCGAGTAGGTTATGGGGCATTCCGGCAACGGTGA | 0.0637 | 0.227 | -0.224 | 0.574 | -0.279 | 1.97 | 3.05 | 4.51 | 1.83 | 3.99
CCTCCGAGGACAGAAGGTCAGAGCTGTCCGCTTT | 1.46 | 1.7 | 0.408 | 1.37 | -0.149 | 1.89 | -0.0299 | 0.869 | -0.46 | 0.274
ACTAGCAGGTCAAGTTTGGGTCACTCAAACAAAG | 5.89 | 4.79 | 1.41 | 3.88 | 1.28 | 4.83 | 4.43 | 4.76 | 1.27 | 3.41
TCAAGTTGGTCACGGAGGTCACACACGACGGGTA | 3.09 | 3.76 | 2.38 | 3.17 | 0.603 | 4.18 | 3.94 | 3.95 | 3.52 | 3.47
CTCGAAAGGTCGTGCTCAGGTGAGTATTCCAAAC | 5.42 | 3.85 | 0.158 | 3.32 | 0.259 | 4.52 | 2.26 | 3.47 | 0.582 | 1.86
ATACCAAGGTGATCGTGGGGTCGTTGATACTAAC | 1.56 | 1.27 | 0.187 | 2.56 | 0.143 | 2.42 | 0.805 | 0.876 | 0.0671 | 0.468
ATCTCTAGGTAAAAGTTCAGTGAGTCCCGAGGAT | 0.932 | 1.64 | 1.36 | 1.11 | 0.656 | 4.26 | 7.9 | 7.98 | 7.48 | 9.16
AGAATGAGGTTATTAAGATCAGGGGATTGCGGTC | 1.52 | 1.31 | 0.0189 | 1.18 | -0.0318 | 2.51 | 1.47 | 1.87 | 0.612 | 1.08
CCTACTGGGCCATTCAGAGGTCATTGACCATATG | 3.07 | 4.59 | 6.66 | 3.95 | 0.537 | 3.86 | 2.55 | 3.37 | 1.07 | 2.25
GCGACTGGGGCATCAGCAGGTTACCATTACTTAA | -0.552 | -0.326 | -0.0382 | 0.719 | -1.11 | 0.893 | 0.716 | 0.73 | -0.277 | 0.0982
GCTGGTAGGTCAGGTTGGTCAGCTAACGGGTACG | 1.28 | 1.03 | 0.172 | 0.929 | -0.0209 | 2.05 | 1.44 | 1.88 | 0.102 | 1.02
TTACCAAGGTGAGCTGAGCTCGTTGATCCAACTC | -0.195 | -0.544 | -0.993 | -0.67 | -1.3 | 0.11 | -0.393 | -0.0625 | -0.293 | -0.268

Sequence | PBM binding z-score [1] | PBM binding z-score [2] | PBM binding z-score [3] | PBM binding z-score [4] | PBM binding z-score [5] | PBM binding z-score [6] | PBM binding z-score [7] | PBM binding z-score [8] | PBM binding z-score [9] | PBM binding z-score [10]
TAGCCTAGGTCATGCGGGGCAGTATAGTGTCGGC | 3.99 | 3.24 | 0.431 | 2.23 | 0.295 | 3.56 | 2.18 | 2.41 | 0.0404 | 1.28
CCTTACGGGTCACTGACAGGTTATGGCATTTGGA | 5.56 | 4.1 | 0.253 | 3.08 | -0.323 | 5.03 | 4.2 | 4.62 | 1.67 | 3.02
TCTAGTTGGTCACGGAGGTCAGACACGACGGGTA | 2.17 | 2.33 | 1.51 | 2.23 | 0.127 | 2.88 | 2.45 | 2.97 | 3.26 | 3.11
ATCGCAAGGTCGACGAGGTGAGTATACACCGTTT | 1.64 | 1.32 | -0.778 | 1.06 | -0.359 | 2.74 | 1.28 | 0.926 | -0.0262 | 0.379
CCTACTGGGCCAAAAAGGTCATTGAGGCCGATAA | 3.73 | 4.24 | 2.98 | 4.11 | 0.134 | 4.69 | 3.3 | 3.92 | 1.27 | 3
AGAACGATGGCACGCTGAGTTGATAGCAGAGTAG | -0.77 | -0.938 | -0.952 | -0.881 | -1.06 | -0.687 | 0.523 | -0.439 | -0.196 | -0.443
AATACAGGGTCCCTAGGCCAGAGTAGGTACGAAT | -0.341 | -0.334 | -0.145 | -0.634 | -0.575 | -0.299 | 0.603 | 0.00679 | 0.133 | 0.0597
CCGACTGGGGCAATGGTTACCATACTCAGTACGA | -0.281 | -0.63 | -0.543 | -0.411 | -1.1 | 0.901 | 2.88 | 3.63 | 1.72 | 3.63
TCTTGTAGATAAGCAGGTTAAGAAAGCTGGCCAA | 0.562 | 0.358 | -0.156 | -0.00905 | -0.669 | 0.533 | -0.481 | 1.19 | 2.41 | 1.65
CCTGCTAGGTCCATGGTCAGCTAAAGCAGCTCGC | -0.648 | -0.658 | -0.744 | -0.958 | -0.563 | -0.447 | -0.772 | -0.287 | -1.2 | -0.648
TCAAATAGGTAAATGCTAGGTGAAAGTCCGATCT | 1.32 | 0.737 | -0.0235 | 0.834 | -0.239 | 1.52 | 0.685 | 2.74 | 4.4 | 3.68
TAGCCTAGGTCAGATCGGGCCAGTAGACGCTATA | 2.39 | 0.985 | -0.414 | 0.183 | -0.713 | 1.45 | 0.406 | 0.586 | -0.637 | 0.224
GCGACTGGGGCATCAGCAAGTTACCATAACTTAA | -0.358 | -0.587 | -0.708 | 0.105 | -0.805 | 0.514 | 0.866 | 1.08 | -0.463 | 0.387
GCTAGCAGGCCATCTGGGTCACTCAATGACGGGC | 0.0876 | -0.178 | -0.882 | -0.232 | -0.896 | 1.7 | 1.31 | 1.36 | -0.319 | 0.57
GATATAGGGTCAAGGCCAGAGTACGCGTATTGAT | 7.01 | 4.58 | 0.271 | 3.91 | 0.188 | 5.82 | 6.29 | 6.2 | 3.04 | 5.65
GGAACGAGGGCAAGTTGATAGAAGAGTTTGATGG | 0.705 | 0.396 | -0.176 | 0.213 | -0.242 | 1.41 | 1.29 | 0.969 | 0.173 | 0.351
GATACAGGGTCAAGGCCAGCGTACGCGTATTGAT | 6.93 | 4.12 | 0.203 | 3.86 | -0.187 | 5.63 | 5.9 | 5.32 | 2.19 | 4.12
CCGAGTAGATTATGGGGCATTCAGGCAACGGTGA | 0.0957 | -0.0855 | -0.262 | 0.275 | -0.645 | 0.18 | 0.487 | 0.839 | 0.0845 | 0.412
CCTACTGGGCCACGAAAGCTCATTGATTCAGTGA | -0.608 | -0.413 | -0.683 | -1 | -0.95 | -0.132 | 1.08 | 1.15 | -0.145 | 0.162
TCTCGGAGGACACGGAAGGTCAGAGCTCGACATC | 2.08 | 1.8 | 1.19 | 1.33 | -0.694 | 2.04 | 0.365 | 1.4 | 2.23 | 1.53
CATACAGGGTCAGCTAGGCCAGAGAAGGGACGGC | 4.68 | 2.97 | -0.0685 | 2.27 | 0.339 | 4.4 | 3.38 | 3.06 | 0.62 | 1.82
ATGTGTAGGTTAGCTGGGGTCATTCAGACTAGGC | 4.6 | 5.92 | 2.89 | 4.92 | 2.24 | 4.77 | 2.38 | 3.24 | 1.16 | 2.54
CCTGCTAGGTCAACGGTCAGCTAAAGCAGCTCGC | 4.13 | 3.09 | 0.58 | 2.17 | 0.4 | 4 | 6.12 | 6.08 | 3.98 | 6.08
TCCAGTAGGTTAGGGGCATTCAGAATGGCGTCGA | 0.986 | 0.635 | -0.245 | 1.19 | -0.0601 | 1.72 | 1.87 | 3.55 | 2.86 | 3.05
